Measurements taken from ChEMBL document CHEMBL1857833, “Screening and optimization of specific chemical series against human African Trypanosomiasis (HAT)”.
Values joined by “and” are separate entries in the source; they are usually repeats but may differ in a detail not shown here. Identical values can stand only once. Screen size: about 4,400 compounds; about 390 (8.9%) showed an effect of 50% or more. The sample holds strong results, similar compounds and a random draw of the others, so the mix is not that of the screen.

Test system: Trypanosoma brucei
Test: DNDI: Inhibition of Human African Trypanosomiasis, SBRI 427, in vitro at 2 ug.mL-1
Type: functional

Going from O/N=C(\NCc1cc(F)ccc1F)c1ccc(Oc2cccc3cccnc23)nc1 to O/N=C(\NCc1ccccc1F)c1cccnc1OCc1cccc(F)c1, the “% inhibition” value rises from 4% to 29%.

Going from COc1cc(-c2nc(CNCC(c3ccccc3)c3ccccc3)co2)cc(OC)c1OC to COc1cc(-c2nc(CNC(C)c3cccc4ccccc34)co2)cc(OC)c1OC (centres undefined), the “% inhibition” value falls from 22% to -4%.

Compared with Cc1cn(/C(=N\O)c2ccc(C)nc2Oc2cccc(F)c2)cn1, Cc1cc(C)cc(Oc2ccc(/C(=N/O)n3cnc(C)c3)cn2)c1 is higher in “% inhibition” value: 0% for the first, 1% for the second.

COCCN(Cc1coc(-c2ccc(OC)cc2)n1)C(C)C and COc1ccc(-c2nc(CNC(C)CCCC(C)C)co2)cc1 (centres undefined) are the same in “% inhibition” value: -10% for the first, -10% for the second.

First: Cn1nc(C(C)(C)C)cc1NCc1coc(-c2ccccc2Br)n1
Second: Cn1nc(C(C)(C)C)cc1NCc1coc(-c2ccc(C(F)(F)F)cc2)n1
The “% inhibition” value of the first is lower: -43% for the first, -8% for the second.

Going from CC(C)(C)COc1ncccc1/C(=N/O)NCc1ccccc1 to O/N=C(\NCc1cccnc1)c1cccnc1OCc1ccccc1F, the “% inhibition” value falls from 17% to 4%.

First: CCCCCCC(C)NCc1coc(-c2cccc(C)c2)n1 (centres undefined)
Second: CCCCCCC(C)NCc1coc(-c2ccc(O)cc2)n1 (centres undefined)
The “% inhibition” value of the first is lower: 0% for the first, 52% for the second.

Compared with CCCCCC(C)NCc1coc(-c2ccc(OC)cc2)n1 (centres undefined), CCCCCCC(C)NCc1coc(-c2ccc(OC)cc2)n1 (centres undefined) is higher in “% inhibition” value: 23% for the first, 65% for the second.

Going from CCCC(C)NCc1coc(-c2ccc(F)cc2)n1 (centres undefined) to Fc1ccc(-c2nc(CNC3CCCCC3)co2)cc1, the “% inhibition” value rises from -16% to 8%.

Going from CN(Cc1coc(-c2ccc(F)cc2)n1)C(c1ccccc1)c1ccccc1 to CC(NCc1coc(-c2cccc3ccccc23)n1)c1ccccc1 (centres undefined), the “% inhibition” value rises from -2% to 26%.

First: Cc1ccc(/C(=N/O)N2CCC(N(C)C)C2)c(Oc2cccnc2)n1 (centres undefined)
Second: Cc1ccc(/C(=N/O)N2C(C)CCCC2C)c(Oc2ccc(F)cc2)n1 (centres undefined)
The “% inhibition” value of the first is lower: 7% for the first, 28% for the second.

First: CCC(NCc1coc(-c2cccc3ccccc23)n1)c1ccccc1 (centres undefined)
Second: Cc1ccc([C@@H](C)NCc2coc(-c3cccc4ccccc34)n2)cc1
The “% inhibition” value of the first is lower: 64% for the first, 79% for the second.

First: Cc1ccc(C(C)NCc2coc(-c3cccc4ccccc34)n2)cc1 (centres undefined)
Second: FC(F)(F)c1ccc(CNCc2coc(-c3cccc4ccccc34)n2)cc1
The “% inhibition” value of the first is lower: -2% for the first, 3% for the second.

First: CC(CNCc1coc(-c2ccccc2Cl)n1)c1ccccc1 (centres undefined)
Second: Fc1ccccc1-c1nc(CNc2ccccc2)co1
The “% inhibition” value of the first is lower: -5% for the first, 13% for the second.

Compared with CCOc1cccc(-c2nc(CNCc3cccc(OC)c3)co2)c1, COc1cccc(-c2nc(CNCc3ccccc3C(F)(F)F)co2)c1 is higher in “% inhibition” value: -5% for the first, 20% for the second.

Going from CCN(CC)CCN(CC)Cc1coc(-c2cccs2)n1 to CCCCN(CC#N)Cc1coc(-c2ccc(C)cc2)n1, the “% inhibition” value rises from 1% to 7%.

First: COc1cccc(-c2nc(Cn3ccnc3C(C)C)co2)c1
Second: COc1cccc(-c2nc(CN(CCN(C)C)Cc3ccccc3)co2)c1
The “% inhibition” value of the first is lower: 5% for the first, 23% for the second.

Going from C=CCc1ccc(Oc2nc(C)ccc2/C(=N/O)N2CCSCC2)c(OC)c1 to C=CCc1ccc(Oc2nc(C)ccc2/C(=N/O)N2CCN(CC=C)CC2)c(OC)c1, the “% inhibition” value rises from 48% to 68%.

Compared with Cc1cc(C)cc(CN/C(=N\O)c2ccc(C)nc2Oc2cc(Cl)ccc2Cl)c1, Cc1ccc(/C(=N/O)NCc2cc(F)cc(F)c2)c(Oc2cc(Cl)ccc2Cl)n1 is higher in “% inhibition” value: 64% for the first, 76% for the second.

First: C=CCc1ccc(Oc2nc(C)ccc2/C(=N/O)NCc2ccco2)c(OC)c1
Second: C=CCc1ccc(Oc2nc(C)ccc2/C(=N/O)NCc2ccc(OC)cc2)c(OC)c1
The “% inhibition” value of the first is higher: 63% for the first, 22% for the second.

First: Cc1ccc(/C(=N/O)NCc2cccs2)c(Oc2cc(Cl)ccc2Cl)n1
Second: Cc1ccc(/C(=N/O)NCc2ccco2)c(Oc2cc(Cl)ccc2Cl)n1
The “% inhibition” value of the first is lower: 16% for the first, 62% for the second.

Going from Cc1ccc(/C(=N/O)NCc2ccco2)c(Oc2ccc(Cl)cc2-c2ccno2)n1 to Cc1ccc(/C(=N/O)NCc2ccccc2F)c(Oc2cc(Cl)ccc2Cl)n1, the “% inhibition” value rises from 13% to 81%.

Going from C=CCc1ccc(Oc2nc(C)ccc2/C(=N/O)NCC2CC2)c(OC)c1 to C=CCc1ccc(Oc2nc(C)ccc2/C(=N/O)N2CCC(C(=O)OC)CC2)c(OC)c1, the “% inhibition” value falls from 44% to 27%.

First: COc1ccc(CN/C(=N\O)c2ccc(C)nc2Oc2cc(Cl)ccc2Cl)cc1
Second: COc1cccc(CN/C(=N\O)c2ccc(C)nc2Oc2cc(Cl)ccc2Cl)c1
The “% inhibition” value of the first is higher: 14% for the first, -48% for the second.

Compared with Cc1ccc(/C(=N/O)NCc2ccncc2)c(Oc2cc(Cl)ccc2Cl)n1, Cc1ccc(/C(=N/O)NCc2ccccc2C)c(Oc2cc(Cl)ccc2Cl)n1 is higher in “% inhibition” value: -10% for the first, 18% for the second.

First: CCOc1ccc(-c2nc(CNCc3ccc(OC)cc3OC)co2)cc1
Second: CCOc1ccc(-c2nc(CN(C)CCc3ccc(OC)c(OC)c3)co2)cc1
The “% inhibition” value of the first is lower: -17% for the first, -3% for the second.

Compared with CCOc1ccccc1-c1nc(CN2CCN(C(=O)C3CCCO3)CC2)co1 (centres undefined), CCOc1ccccc1-c1nc(CN(C)CC2OCCO2)co1 is lower in “% inhibition” value: 8% for the first, -5% for the second.

First: Cc1ccc(Oc2nc(C)ccc2/C(=N/O)N2CCSC2)c(C)c1
Second: Cc1ccc(Oc2nc(C)ccc2/C(=N/O)N(C)C2CCCCC2)c(C)c1
The “% inhibition” value of the first is higher: 26% for the first, 18% for the second.

First: COCC(C)NCc1coc(-c2ccccc2Cl)n1 (centres undefined)
Second: CCN(Cc1coc(-c2ccccc2F)n1)c1ccc(C)cc1
The “% inhibition” value of the first is higher: -6% for the first, -32% for the second.

Compared with Cc1ccc(/C(=N/O)NCc2cc(F)ccc2F)c(Oc2cc(Cl)ccc2Cl)n1, Cc1ccc(/C(=N/O)NCc2c(F)cccc2F)c(Oc2cc(Cl)ccc2Cl)n1 is higher in “% inhibition” value: -39% for the first, 35% for the second.

Compared with O/N=C(\NC1CCCCC1)c1ccnc(Oc2cccc3c2CCCC3)c1, O/N=C(\NCC1CCCCC1)c1ccnc(Oc2cccc3c2CCCC3)c1 is lower in “% inhibition” value: 99% for the first, 96% for the second.

Going from CN(/C(=N\O)c1ccnc(Oc2cccc3c2CCCC3)c1)C1CCCCC1 to Cc1ccc(Oc2cc(/C(=N/O)NC3CCCC3)ccn2)c2c1CCC2, the “% inhibition” value falls from 14% to 11%.

First: O/N=C(\NCc1c(F)cccc1F)c1ccnc(Oc2cccc3c2CCCC3)c1
Second: Cc1ccc(CN/C(=N\O)c2ccnc(Oc3cccc4c3CCCC4)c2)o1
The “% inhibition” value of the first is lower: 37% for the first, 40% for the second.

Compared with CCOc1ccccc1-c1nc(CN(CC)Cc2ccncc2)co1, CCOc1ccccc1-c1nc(CN2CCN(C(c3ccccc3)c3ccccc3)CC2)co1 is lower in “% inhibition” value: 12% for the first, 5% for the second.

Going from CCOc1ccc(-c2nc(CNCC(C)(C)CN(C)C)co2)cc1 to FC(F)(F)c1ccc(-c2nc(CNc3cc[nH]n3)co2)cc1, the “% inhibition” value rises from 39% to 40%.

First: O/N=C(/c1ccc(Oc2cccc(F)c2)nc1)N1CCN(c2ccccc2)CC1
Second: O/N=C(/c1ccc(Oc2cccc3ccccc23)nc1)N1CCCCCC1
The “% inhibition” value of the first is lower: 2% for the first, 25% for the second.

Going from COc1ccc(Oc2cc(/C(=N/O)NC3CC(C)CC(C)(C)C3)ccn2)cc1 (centres undefined) to COc1ccc(Oc2cc(/C(=N/O)NC3CCC3)ccn2)cc1, the “% inhibition” value rises from 14% to 100%.

Going from COc1ccc(Oc2cc(/C(=N/O)NC3CCCCC3)ccn2)cc1 to CSc1ccc(Oc2cc(/C(=N/O)NC3CCCCC3)ccn2)cc1, the “% inhibition” value falls from 100% to 21%.

Going from COc1ccc(Oc2cc(/C(=N/O)NCC3CCCO3)ccn2)cc1 (centres undefined) to COc1ccc(Oc2cc(/C(=N/O)N3C(C)CCCC3C)ccn2)cc1 (centres undefined), the “% inhibition” value falls from 34% to 10%.

Going from CCc1ccc(Oc2ncccc2/C(=N/O)NC(C)COC)cc1 (centres undefined) to COCC(C)N/C(=N\O)c1cccnc1Oc1ccc(OC)cc1 (centres undefined), the “% inhibition” value falls from 87% to -10%.

First: COCC(C)N/C(=N\O)c1cccnc1OCC(C)C (centres undefined)
Second: COCC(C)N/C(=N\O)c1cccnc1Oc1ccc(C(C)C)cc1 (centres undefined)
The “% inhibition” value of the first is lower: 5% for the first, 99% for the second.

Going from CCc1ccc(Oc2ncccc2/C(N)=N/O)cc1 to O/N=C(\NCc1cccnc1)c1cccnc1Oc1ccc(F)cc1, the “% inhibition” value rises from 1% to 2%.

Compared with COCC(C)N/C(=N\O)c1cccnc1Oc1cccc(C(F)(F)F)c1 (centres undefined), CC(C)(C)CN/C(=N\O)c1cccnc1Oc1c(F)cccc1F is higher in “% inhibition” value: 1% for the first, 100% for the second.

First: COc1ccccc1CN/C(=N\O)c1ccc(Oc2cc(C)cc(C)c2)nc1
Second: COc1ccccc1CN/C(=N\O)c1ccc(C)nc1Oc1ccc(Cl)cc1
The “% inhibition” value of the first is lower: -8% for the first, 3% for the second.

First: O/N=C(/c1ccc(Oc2ccc(Cl)cc2)nc1)n1ccnc1
Second: O/N=C(\NCc1ccncc1)c1cccnc1Oc1ccc(F)cc1
The “% inhibition” value of the first is lower: 0% for the first, 2% for the second.

First: CCOc1ccc(Oc2cc(/C(=N/O)NCc3ccc(C)o3)ccn2)cc1
Second: COc1ccc(CN/C(=N\O)c2cccnc2Oc2c(F)cccc2F)cc1
The “% inhibition” value of the first is higher: 24% for the first, -7% for the second.

First: Cc1ccccc1-c1nc(CNCc2ccccc2C(F)(F)F)co1
Second: FC(F)(F)c1ccc(-c2nc(CNc3ccc(Oc4ccccc4)cc3)co2)cc1
The “% inhibition” value of the first is higher: 7% for the first, 4% for the second.

Compared with CCOc1ccccc1CN/C(=N\O)c1ccc(C)nc1OCc1ccccc1F, CCOc1ccccc1CN/C(=N\O)c1cccnc1OCc1ccccc1F is higher in “% inhibition” value: 8% for the first, 55% for the second.

Compared with COc1ccccc1CN/C(=N\O)c1ccc(C)nc1OCc1cccc(F)c1, CCOc1ccccc1CN/C(=N\O)c1cccnc1OCc1cccc(F)c1 is higher in “% inhibition” value: -8% for the first, 72% for the second.

First: COc1ccccc1CN/C(=N\O)c1ccc(C)nc1Oc1cc(Cl)ccc1Cl
Second: COc1ccccc1CN/C(=N\O)c1ccc(C)nc1Oc1ccc(F)c(Cl)c1
The “% inhibition” value of the first is higher: 100% for the first, 11% for the second.

First: Cc1ccc(C)c(N2CCN(Cc3coc(-c4ccc(F)cc4)n3)CC2)c1
Second: Cc1ccc(-c2nc(CNC3CCCCCCC3)co2)cc1
The “% inhibition” value of the first is lower: -12% for the first, 71% for the second.

Compared with CC(NCc1coc(-c2ccc(O)cc2)n1)C1CCCCC1 (centres undefined), Oc1ccc(-c2nc(CNC3CCCCCC3)co2)cc1 is higher in “% inhibition” value: 0% for the first, 16% for the second.

Compared with c1coc(-c2nc(CNC3CCCCC3)co2)c1, Oc1ccc(-c2nc(CNC3CCCCCCCCCCC3)co2)cc1 is higher in “% inhibition” value: 6% for the first, 60% for the second.

First: Cc1cc(C)cc(Oc2ccc(/C(=N/O)N3CCN(C4CCCC4)CC3)cn2)c1
Second: Cc1ccccc1CN/C(=N\O)c1cccnc1Oc1c(F)cccc1F
The “% inhibition” value of the first is lower: 0% for the first, 95% for the second.

First: O/N=C(\NCc1ccccc1)c1cccnc1Oc1c(F)c(F)cc(F)c1F
Second: CSc1ccccc1Oc1ncccc1/C(=N/O)NCc1c(F)cccc1F
The “% inhibition” value of the first is lower: 10% for the first, 58% for the second.

First: O/N=C(\NCc1c(F)cccc1F)c1cccnc1Oc1ccc(F)cc1
Second: COc1ccccc1Oc1ncccc1/C(=N/O)NCc1c(F)cccc1F
The “% inhibition” value of the first is higher: 94% for the first, 28% for the second.

In the case of CCOc1ccccc1CN/C(=N\O)c1cccnc1Oc1c(F)cccc1F, the “% inhibition” value is reported as 41%.

For CCC(NCc1coc(-c2ccccc2Br)n1)c1ccccc1 (centres undefined), the “% inhibition” value was -20% and -22%.
